Consider eight compounds from PubChem BioAssay (NCI).

Test systems include NCI-H23 lung; NCI-H226 lung; NCI-H322M lung; HOP-62 NSCLC; NCI-H460 lung; HOP-92 NSCLC; NCI-H522 lung; A549/ATCC NSCLC; 786-0 renal; COLO 205 colon; DU-145 prostate; K-562 leukemia; MALME-3M melanoma; MDA-MB-231 breast; RXF 393 renal; SF-268 CNS; SF-295 CNS; SF-539 CNS; UACC-257 melanoma; M14 melanoma.
Common to all, as to experiment: NCI-60 one-dose screen, 48 h (100 = growth as untreated, 0 = no growth, -100 = all killed)
What all share (details): 10 µM unless noted

About 83,000 compounds went through this panel and 20% of them were active in at least one assay; those are over-represented in the sample as a whole.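 A percent growth of 40 corresponds to 60% growth inhibition; 0 means no net growth; -100 means all cells died. Active threshold: below 10.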 Unmarked numbers belong to inactive results. Activity calls are given as the source filed them.

As to `CN1CCN(Cc2ccc(NC(=O)c3ccc(C#N)c(C#Cc4cnc(N)c5ncccc45)c3)cc2C(F)(F)F)CC1`, the growth with NCI-H23 lung was 96.8%; with NCI-H226 lung, 59.4%; in the experiment with NCI-H322M lung, 96.7%; in the experiment on HOP-62 NSCLC, 87.2%; with NCI-H460 lung it was 21.7%; in the experiment on HOP-92 NSCLC, 81.9%. In addition, the growth is 98.4% with NCI-H522 lung; 90.6% in the experiment with A549/ATCC NSCLC; -80.3% (active) in the experiment with 786-0 renal; 77.7% with COLO 205 colon; 28.8% in the experiment with DU-145 prostate; -5.03% (active) in the experiment on K-562 leukemia. The growth is -52% (active) in the experiment on MALME-3M melanoma; -2.17% (active) in the experiment with MDA-MB-231 breast; 41.9% with RXF 393 renal; 94.1% in the experiment on SF-268 CNS; 103% in the experiment with SF-295 CNS; 54.5% in the experiment on SF-539 CNS. Also, the growth in the experiment on UACC-257 melanoma is -20.1% (active); in the experiment with M14 melanoma it was 3.5% (active).

On to `O=C(CS)OCC(COC(=O)CS)(COC(=O)CS)COC(=O)CS`, for which the growth in the experiment with NCI-H23 lung was 85%; in the experiment with NCI-H226 lung it was 98.1%; in the experiment with NCI-H322M lung, 58.3%; in the experiment with HOP-62 NSCLC, 105%; in the experiment on NCI-H460 lung, 75.2%; in the experiment on HOP-92 NSCLC, 108%. For the same compound, the growth in the experiment with NCI-H522 lung is 76.4%; in the experiment with A549/ATCC NSCLC, 93.9%; in the experiment on 786-0 renal it was 103%; with COLO 205 colon it was 105%; with DU-145 prostate, 95.3%; in the experiment with K-562 leukemia, 34.3%. For the same compound, the growth in the experiment on MALME-3M melanoma is 89.6%; in the experiment with MDA-MB-231 breast it was 104%; in the experiment with RXF 393 renal, 98.8%; with SF-268 CNS, 82.7%; in the experiment on SF-539 CNS, 98.4%; in the experiment on UACC-257 melanoma, 59.3%. In the experiment on M14 melanoma, the growth was 18.1%.

Consider `CCOP(=O)(O)OP(=O)(O)OCC`, for which the growth is 104% in the experiment with NCI-H23 lung; 103% in the experiment with NCI-H226 lung; 98.1% with NCI-H322M lung; 103% in the experiment with HOP-62 NSCLC; 103% in the experiment with NCI-H460 lung; 98.6% in the experiment with HOP-92 NSCLC. The growth was 82.5% with NCI-H522 lung; 106% in the experiment with A549/ATCC NSCLC; 99.4% in the experiment with 786-0 renal; 103% in the experiment on COLO 205 colon; 105% in the experiment on DU-145 prostate; 89% in the experiment on K-562 leukemia. The growth in the experiment with MALME-3M melanoma is 98.1%; in the experiment on MDA-MB-231 breast, 112%; in the experiment with RXF 393 renal, 118%; in the experiment with SF-268 CNS, 100%; in the experiment with SF-539 CNS, 105%; in the experiment with UACC-257 melanoma it was 105%. Besides, the growth with M14 melanoma is 100%.

In the case of `COc1ccc(-c2nc3ccc(Cc4ccc5nc(-c6ccc(OC)cc6)[nH]c5c4)cc3[nH]2)cc1`, the growth was -17.9% (active) in the experiment on NCI-H23 lung; 90.6% with NCI-H226 lung; 97.7% in the experiment on NCI-H322M lung; 49.1% in the experiment with HOP-62 NSCLC; 69.1% in the experiment with NCI-H460 lung; 77.9% in the experiment on HOP-92 NSCLC. The growth in the experiment with NCI-H522 lung was -13.4% (active); in the experiment with A549/ATCC NSCLC, 48.5%; in the experiment with 786-0 renal, 89.5%; in the experiment with COLO 205 colon it was 5.61% (active); in the experiment with DU-145 prostate, 64.6%; in the experiment with K-562 leukemia it was 13.4%. The growth was -13.1% (active) in the experiment on MALME-3M melanoma; 17.3% with MDA-MB-231 breast; 93.9% in the experiment on RXF 393 renal; 6.83% (active) in the experiment on SF-268 CNS; 56.6% in the experiment on SF-539 CNS; -20% (active) in the experiment on UACC-257 melanoma. Moreover, the growth in the experiment with M14 melanoma was 40.1%.

With `CCOC(=O)c1ccc(NC(=O)NC2=NCCS2)cc1`, the growth in the experiment on NCI-H23 lung was 18.4%; in the experiment with NCI-H226 lung, 13.5%; with NCI-H322M lung it was 77.7%; with HOP-62 NSCLC, 35.7%; in the experiment on NCI-H460 lung, 19.5%; in the experiment on HOP-92 NSCLC, 73.6%. In addition, the growth in the experiment on NCI-H522 lung is 20.8%; in the experiment on A549/ATCC NSCLC, 22.5%; in the experiment with 786-0 renal, 33.8%; with COLO 205 colon, 103%; in the experiment with DU-145 prostate it was 0.751% (active); with K-562 leukemia, 58.6%. In addition, the growth with MALME-3M melanoma was 8.27% (active); in the experiment with MDA-MB-231 breast, 51.8%; in the experiment with RXF 393 renal, -15.3% (active); with SF-268 CNS, 40.4%; in the experiment on SF-539 CNS it was 1.9% (active); with UACC-257 melanoma it was 80.5%. In the experiment on M14 melanoma, the growth was 34.9%.

Turning to `COc1cc(/C=C/C(=O)c2ccc(NC(=O)CSc3nnc(-c4ccc(Cl)cc4)n3-c3ccccc3)cc2)cc(OC)c1OC`, the growth is 55.9% in the experiment with NCI-H23 lung; 82% in the experiment on NCI-H226 lung; 96.5% in the experiment on NCI-H322M lung; 96.5% in the experiment on HOP-62 NSCLC; 80% in the experiment on NCI-H460 lung; 97.9% in the experiment on HOP-92 NSCLC. Further, the growth was 63.8% in the experiment on NCI-H522 lung; 69.8% in the experiment with A549/ATCC NSCLC; 79% in the experiment on 786-0 renal; 79.8% in the experiment with COLO 205 colon; 80% in the experiment on DU-145 prostate; 44.3% in the experiment on K-562 leukemia. Moreover, the growth with MALME-3M melanoma is 101%; in the experiment with MDA-MB-231 breast it was 54.9%; in the experiment with RXF 393 renal, 55.5%; in the experiment on SF-268 CNS, 77.6%; with SF-539 CNS, 91.3%; in the experiment with UACC-257 melanoma, 73.6%. Moreover, the growth with M14 melanoma is 76.1%.

Turning to `Cc1ccc2cc3c(NC(=O)c4cccnc4)nn(C)c3nc2c1`, the growth with NCI-H23 lung was 90%; with NCI-H226 lung it was 85.3%; with NCI-H322M lung it was 89.4%; in the experiment on HOP-62 NSCLC, 101%; in the experiment on NCI-H460 lung, 98.2%; with HOP-92 NSCLC it was 81.5%. In addition, the growth is 67.1% with NCI-H522 lung; 95.7% in the experiment with A549/ATCC NSCLC; 98.6% with 786-0 renal; 85.5% in the experiment on COLO 205 colon; 100% in the experiment on DU-145 prostate; 85.8% with K-562 leukemia. In addition, the growth with MALME-3M melanoma was 99.1%; in the experiment on MDA-MB-231 breast it was 83.8%; in the experiment on RXF 393 renal, 89.3%; with SF-268 CNS, 97.3%; in the experiment with SF-295 CNS, 101%; in the experiment with SF-539 CNS it was 97.1%. Moreover, the growth in the experiment on UACC-257 melanoma was 99.3%; with M14 melanoma it was 93.3%.

With `COc1ccc(C(=O)C(C#N)c2cc(OC)c(OC)c(OC)c2)cc1` (centres undefined), the growth was 113% in the experiment on NCI-H23 lung; 99.4% in the experiment on NCI-H226 lung; 105% with NCI-H322M lung; 109% with HOP-62 NSCLC; 107% in the experiment on NCI-H460 lung; 83.6% with HOP-92 NSCLC. Moreover, the growth with NCI-H522 lung was 85.2%; in the experiment on A549/ATCC NSCLC, 98.1%; in the experiment with 786-0 renal, 97.6%; in the experiment with COLO 205 colon it was 106%; in the experiment with DU-145 prostate, 114%; in the experiment on K-562 leukemia it was 98.1%. Moreover, the growth in the experiment with MALME-3M melanoma is 106%; in the experiment with MDA-MB-231 breast, 115%; in the experiment on RXF 393 renal, 103%; in the experiment with SF-268 CNS, 114%; with SF-539 CNS, 93.8%; in the experiment on UACC-257 melanoma, 97.4%. Moreover, the growth with M14 melanoma was 102%.
